Assay results reported in PubChem BioAssay AID720709 (National Center for Advancing Translational Sciences (NCATS), 2013).
The whole screen tested about 360,000 compounds, of which about 520 (0.14%) were called active. Inconclusive results (about 3%) are left out. Calls follow the shape of the dose curve; as a rule, active = well fitted inhibition curve with a large enough effect; inconclusive = small, poorly fitted or top-dose-only effect; inactive = no such curve, though single readings can be large or run the other way. What follows is part of a selection rich in actives, with near analogues and random picks from the rest. A call without a number means that no potency is given here.

biological target: Rap guanine nucleotide exchange factor 3 (Homo sapiens) (UniProt O95398); experiment: qHTS for Antagonist of cAMP-regulated guanine nucleotide exchange factor 3 (EPAC1): primary screen; conditions: EPAC1 GEF assay, Rap1b-BODIPY-GDP exchange fluorescence; series mostly up to 115 µM; also: nearly all actives have a fitted effect of over 50% in size
Sequence (O95398 whole entry, looked up): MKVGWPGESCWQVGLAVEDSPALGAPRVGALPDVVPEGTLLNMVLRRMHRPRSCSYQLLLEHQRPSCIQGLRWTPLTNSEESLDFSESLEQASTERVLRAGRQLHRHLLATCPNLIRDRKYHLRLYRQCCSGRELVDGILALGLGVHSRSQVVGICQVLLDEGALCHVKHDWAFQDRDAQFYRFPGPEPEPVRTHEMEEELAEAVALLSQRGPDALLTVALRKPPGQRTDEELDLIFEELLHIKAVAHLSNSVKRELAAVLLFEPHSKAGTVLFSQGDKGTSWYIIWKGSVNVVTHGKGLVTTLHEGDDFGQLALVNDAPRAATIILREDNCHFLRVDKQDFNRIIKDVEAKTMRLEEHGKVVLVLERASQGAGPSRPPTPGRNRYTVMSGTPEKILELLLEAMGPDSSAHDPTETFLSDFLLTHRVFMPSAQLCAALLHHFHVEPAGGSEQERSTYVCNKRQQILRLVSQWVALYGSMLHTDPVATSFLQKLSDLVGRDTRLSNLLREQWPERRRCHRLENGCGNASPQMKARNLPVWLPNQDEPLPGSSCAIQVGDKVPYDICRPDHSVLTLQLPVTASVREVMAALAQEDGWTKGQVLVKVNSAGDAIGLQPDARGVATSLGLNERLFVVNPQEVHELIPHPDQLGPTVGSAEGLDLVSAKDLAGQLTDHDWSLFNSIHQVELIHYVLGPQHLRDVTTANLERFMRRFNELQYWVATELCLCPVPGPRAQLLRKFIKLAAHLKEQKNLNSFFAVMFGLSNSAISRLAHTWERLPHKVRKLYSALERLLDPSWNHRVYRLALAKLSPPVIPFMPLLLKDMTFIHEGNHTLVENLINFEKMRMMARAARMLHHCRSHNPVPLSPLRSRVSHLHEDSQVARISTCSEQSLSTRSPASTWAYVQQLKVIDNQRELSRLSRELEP
Source text: In multi-cellular eukaryotic organisms, the effects of cAMP are transduced by two ubiquitously-expressed intracellular cAMP receptors, the classic protein kinase A/cAMP-dependent protein kinase (PKA/cAPK) and the more recently discovered exchange protein directly activated by cAMP/cAMP-regulated guanine nucleotide exchange factor (EPAC/cAMP-GEF). Both PKA and EPAC are ubiquitously expressed in all tissues, and an increase in intracellular cAMP levels will lead to the activation of both PKA and EPAC. Therefore, careful dissections of the individual role and relative contribution of EPAC and PKA within the overall cAMP signaling in various model systems are critical for further elucidating the mechanism of cAMP signaling. To date no EPAC-specific antagonists and agonist, as well as isoform-specific agonists have been reported, and developing EPAC-specific pharmacological probes to determine the physiological functions that EPAC play in the overall cAMP-mediated signaling remains a major challenge within the research field. Furthermore, identified regulators of EPAC may lead to new mechanism-based therapeutic strategies specifically targeting the EPAC / cAMP-signaling components as EPAC has been implicated to play important roles in major human pathological conditions such as diabetes, heart disease, and cancer. This qHTS will be used to screen the Molecular Libraries Small Molecule Repository (MLSMR) as a concentration-titration series using the NCGC unique quantitative screening (qHTS) platform to find inhibitors for EPAC1. In addition, this assay will also be used as a counterscreen for the EPAC2 qHTS. This fluorescent based assay is developed and validated for EPAC1 that measures exchange using EPAC effector Rap1 complex with BODIPY-GDP, a GDP analog with a tethered fluorophores. Inhibitors are identified by monitoring the change in fluorescence signal as the exchanged free BODIPY-GDP has a reduced fluorescence compared to Rap1-bound BODIPY-GDP. Decrease in signal (inhibition) is the desired outcome for the EPAC1 antagonist while no activity in this assay is desired for the EPAC2 antagonist counterscreen. de Rooij, J., Zwartkruis, F. J., Verheijen, M. H., Cool, R. H., Nijman, S. M., Wittinghofer, A., and Bos, J.L. (1998) Nature 396, 474-477 [2] Kawasaki, H., Springett, G. M., Mochizuki, N., Toki, S., Nakaya, M., Matsuda, M., Housman, D. E., and Graybiel, A. M. (1998) Science 282, 2275-2279 NIH Chemical Genomics Center [NCGC] NIH Molecular Libraries Probe Centers Network [MLPCN] MLPCN Grant: NS066510 Assay Submitter (PI): Xiaodong Cheng, The University of Texas, Medical Branch
Briefly, three uL of reagents (100 nM EPAC1, 250 nM RAP1B-BODIPY-GDP, 50 uM GDP) were dispensed into a 1536-well Greiner black solid-bottom medium binding assay plate. Controls and test compounds (23 nL) were transferred to the plate via a Kalypsys pin tool equipped with a 1536-pin array. The plates were centrifuged at 1,000 rpm for 15 seconds followed by 5 minute incubation at room temperature. The assay plates were read at 5 minute intervals for 30 minutes in the ViewLux plate reader using 480nm excitation and 540nm emission filters. The results were normalized to the […] positive control ATA and DMSO.
Potency is read from the fitted curve at half-maximal effect.

Row | Compound | Potency
1 | Fc1cccc(Cc2c(-c3cccc(Cl)c3)nc3ccc(Br)cn23)c1 | inactive
2 | CC(C)C[C@H]1CNC(=O)C(=O)N1C[C@@H]1CCCN1C[C@H](Cc1ccccc1)N1C[C@H](CC(C)C)N(CC2CCCCCC2)C(=O)C1=O | inactive
3 | CCC(=O)N1Cc2cc(C(=O)NCc3cccc(F)c3)nc(-c3cccc(C4=CCCC4)c3)c2[C@H]1CCO | inactive
4 | COCCNC(=O)C1C(=O)Nc2ccccc2C(=O)N1c1ccc2c(c1)OCCO2 (stereo not given) | inactive
5 | COc1ccc(C2=NN(C(=O)c3ccccc3C(=O)O)C(c3ccccc3O)C2)cc1 (stereo not given) | inactive
6 | CCCCCn1nnnc1-c1nc2cc3ccccc3cc2[nH]c1=O | inactive
7 | COC(=O)C[C@@H]1C=C[C@@H](NC(=O)c2cccnc2)[C@@H](CO)O1 | inactive
8 | CCCCCc1c(Cc2ccccc2)ncn1CCc1ccccc1OC | inactive
9 | Cc1cc2nc(-c3ccc(F)cc3)c(Cc3ccsc3)n2c(C)c1Br | inactive
10 | CC1(C(=O)NCc2ccccc2)CSCC(=O)N1CCCN1CCOCC1 (stereo not given) | inactive
11 | CCCCN1C(=O)C(CC(=O)NCc2cccs2)CC(C(=O)N2CCCCCC2)=C1C (stereo not given) | inactive
12 | CC1(C(=O)Nc2ccc3c(c2)OCCO3)CSCC(=O)N1CCOc1ccccc1 (stereo not given) | inactive
13 | COc1ccc(-c2cc3n(n2)CCc2nc4ccccc4n2-3)cc1 | inactive
14 | O=C(Nc1ccc(S(=O)(=O)Nc2nccs2)cc1)c1cc(=O)[nH]c2ccccc12 | inactive
15 | CCOC(=O)c1ccc(-c2ccc3ncnc(N(C)Cc4sccc4C)c3c2)o1 | inactive
16 | O=C(C[C@H]1CC[C@H]2[C@@H](COC[C@H](O)CN2C(=O)c2ccccn2)O1)N1CCN(c2ccccc2)CC1 | inactive
17 | CCOc1ccc(CC(=O)Nc2ccc(S(=O)(=O)Nc3cc(C)on3)cc2)cc1OCC | inactive
18 | COC(=O)[C@@]12C[C@@H](CC(=O)NCCCCc3ccccc3)C(=O)N(CCc3ccc(OC)c(OC)c3)C1=CCC(C)(C)C2 | inactive
19 | CC1(C)OC(=O)C2=C(C[C@@H](C3CCCCC3)O[C@@H]2c2ccc(Cl)cc2)O1 | inactive
20 | CC(C)(C)NC(=O)C(CCc1ccccc1)n1c(=O)c(-c2ccccc2)nc2ccccc21 (stereo not given) | inactive
21 | N#Cc1ccc(-c2nc3c(Cl)cc(C(F)(F)F)cn3c2Cc2ccccc2C(F)(F)F)cc1 | inactive
22 | Cc1ccc2nc(-c3ccco3)c(Cc3cccc(Cl)c3)n2c1 | inactive
23 | O=S1(=O)CC(N2CCN(CCO)CC2)CN1Cc1cn(Cc2ccc(Cl)cc2)nn1 (stereo not given) | inactive

Row | Compound | Potency
24 | CCCCNC(=O)OC1CC2CC1[C@H]1CCCCN1C2=O (stereo not given in full) | inactive
25 | CCCCC[C@H](C)N1C[C@@H](COCc2ccccc2)Oc2cc(N3CC[C@@H](N(C)C)C3)ccc2S1(=O)=O | inactive
26 | CC1(C)OC(=O)C2=C(C[C@@H](C3CCCC3)O[C@@H]2c2ccc(Cl)cc2)O1 | inactive
27 | CCc1nnc(NS(=O)(=O)c2ccc(NC(=S)NC(=O)/C=C/c3cccs3)cc2)s1 | 35.5 µM (active)
28 | Nc1nc2c(Br)ccc(Br)c2cc1C(=O)NCCc1ccccc1 | inactive
29 | CCCc1nc2ccccc2n1C(C)C(=O)NC(C)(C)C (stereo not given) | inactive
30 | COc1cccc(/C=N/Nc2ccc(S(=O)(=O)Nc3ccccc3C(=O)O)cc2[N+](=O)[O-])c1O | 25.1 µM (active)
31 | COC(=O)C[C@H]1C=C[C@H](NC(=O)c2ccc(F)cc2)[C@@H](CO)O1 | inactive
32 | CCOC(=O)c1cc2cc(OC)ccc2n1C1CCN(C)CC1 | inactive
33 | CCCNC(=O)c1cc2c(c(-c3cccc(-c4ccc(C#N)cc4)c3)n1)[C@@H](CCO)N(C(=O)CC)C2 | inactive
34 | Cc1nccn1-c1ccc(NC(=O)[C@H]2O[C@@H](n3ccc(=O)[nH]c3=O)[C@H](O)[C@@H]2O)cc1 | inactive
35 | COC(=O)[C@@]12C[C@@H](CC(=O)NCCCCc3ccccc3)C(=O)N(Cc3ccccc3)C1=CCC(C)(C)C2 | inactive
36 | CCCCNC(=O)C[C@@H]1C[C@@]2(C(=O)OCC)CCC=C2N(Cc2cccc3ccccc23)C1=O | inactive
37 | NC1=CC(=O)C(=O)c2cccnc21 | 56.2 µM (active)
38 | O=C(CCc1ccccc1Cl)Nc1ccc(S(=O)(=O)Nc2nccs2)cc1 | inactive
39 | COC(=O)c1ccc2nc(-c3ccc(F)cc3)c(Cc3ccc(C)cc3)n2c1 | inactive
40 | CC(C)C1C(=O)N(Cc2cn(CCC3OCCO3)nn2)CCS(=O)(=O)N1Cc1ccc(-c2ccccc2C(F)(F)F)cc1 (stereo not given) | inactive
41 | COc1ccc(OC)c(CN2C(=O)CCC2(C)c2nnnn2Cc2ccccc2)c1 (stereo not given) | inactive
42 | CSCCC(C(=O)NC(C)(C)C)n1c(-c2ccccc2)nc2ccccc21 (stereo not given) | inactive
43 | O=c1[nH][nH]c2c1[C@H](c1ccc(Cl)cc1)O[C@H](CCc1ccccc1)C2 | inactive
44 | COc1ccc(C(=O)Nc2cccc(/C=C(/CCC(=O)O)c3nc4ccccc4s3)c2)cc1 | 35.5 µM (active)
45 | O=C(C[C@H]1CC[C@@H](NC(=O)c2ccncc2)[C@@H](CO)O1)NCC1CC1 | inactive
46 | CCC(C(=O)NCc1ccccc1)n1c(Cc2cc(F)cc(F)c2)nc2ccccc21 (stereo not given) | inactive

Row | Compound | Potency
47 | COc1ccc(C(C#N)=C2C=CC(=NO)c3ccccc32)cc1 | inactive
48 | CC(=O)C[C@@H]1OC[C@H](CO)N1S(=O)(=O)c1ccc(C)cc1 | inactive
49 | C[C@@H]1CC2=C(C(=O)OC(C)(C)O2)[C@@H](C2CC2)O1 | inactive
50 | CCCCCCN1CCN(C2CN(Cc3cn(Cc4ccc(F)cc4)nn3)S(=O)(=O)C2)CC1 (stereo not given) | inactive
51 | CC(C)NC(=O)N1Cc2cc(C(=O)NCC(F)(F)F)nc(-c3cccc(-c4cc5ccccc5o4)c3)c2[C@@H]1CCO | inactive
52 | CCOC(=O)N1C(=O)C[C@](Sc2ccc(C)cc2)(C(=O)OC)[C@H]1c1ccccc1 | inactive
53 | CC(C)C[C@H]1CNC(=O)C(=O)N1C[C@H]1CCCN1C[C@H](Cc1ccc(O)cc1)N1C[C@H](CC(C)C)N(CC2CCCCCC2)C(=O)C1=O | inactive
54 | CCCCC[C@H](C)N1C[C@@H](COCc2ccccc2)Oc2cc(N3CCC[C@@H]3CO)ccc2S1(=O)=O | inactive
55 | N#Cc1ccc(C(C(=O)NCc2ccccc2)n2c(=O)c(-c3ccco3)nc3ccccc32)cc1 (stereo not given) | inactive
56 | COC(=O)C1(C(=O)OC)C[C@H](c2ccccc2)N(Cc2ccccc2OC)[C@@H]1c1ccccc1 | inactive
57 | CC1(C(=O)NCc2ccccc2)CSCC(=O)N1CCCn1ccnc1 (stereo not given) | inactive
58 | COC(=O)c1ccc2c(c1)S(=O)(=O)NC2C (stereo not given) | inactive
59 | CCOc1ccc(C(=O)Nc2ccc(S(=O)(=O)Nc3cc(C)on3)cc2)cc1 | inactive
60 | Cc1ccc(C(=O)Nc2c(-c3ccccc3)[nH][nH]c2=O)cc1 | inactive
61 | Nc1[nH]c(C(=O)c2ccccc2)c(-c2ccncc2)c1C(=O)NCc1cccc2ccccc12 | inactive
62 | CCOC(=O)[C@]12CCC=C1N(Cc1cccc3ccccc13)C(=O)[C@H](CC(=O)NCc1cccc(C(F)(F)F)c1)C2 | inactive
63 | CCCCn1nnnc1C(c1cc2ccccc2o1)N(C)Cc1ccc(Cl)c(Cl)c1 (stereo not given) | inactive
64 | COC(=O)C[C@H]1C=C[C@@H](NS(=O)(=O)c2ccc(C)cc2)[C@@H](CO)O1 | inactive
65 | CN1CCN(c2ccc3c(c2)OC[C@H](Cc2ccccc2)NS3(=O)=O)CC1 | inactive
66 | Cc1ccc(-c2nc3c(C)cc(Br)cn3c2Cc2ccccc2)cc1 | inactive
67 | CCCCCc1c(-c2ccc(OC)c(OC)c2)ncn1CCc1ccccc1OC | inactive
68 | COC(=O)[C@@]1(Sc2ccc(C)cc2)CC(=O)N(c2cccc(SC)c2)[C@@H]1c1ccccc1 | inactive
69 | COC(=O)[C@]12CCCCC=C1N(Cc1ccccc1)C(=O)[C@H](CC(=O)NCc1ccc(C)o1)C2 | inactive

Row | Compound | Potency
70 | CCOC(=O)N1CCN(C(=O)C[C@@H]2C[C@@]3(C(=O)OC)CCCCC=C3N(CCC3=CCCCC3)C2=O)CC1 | inactive
71 | C=CCC[C@@H](CCCCC)OC(=O)/C=C/[C@@H](O)[C@H](O)C[C@H](O)CC=C | inactive
72 | CO[C@@H]1CN(C)C(=O)c2cc(NC(=O)C3CC3)ccc2OC[C@H](C)N(C(=O)CN2CCOCC2)C[C@@H]1C | inactive
73 | CC1(C)OC(=O)C2=C(C[C@@H](C3CC3)O[C@H]2c2ccc(Cl)cc2)O1 | inactive
74 | Cc1[nH]c2ccccc2c1C(=O)c1cc([C@H](NC(=O)OC(C)(C)C)C(C)C)sc1N | inactive
75 | CCC(c1nnnn1-c1ccc2c(c1)OCCO2)N1CCN(c2ccc(C(F)(F)F)cn2)CC1 (stereo not given) | inactive
76 | CCCCc1c(-c2ccc(Br)cc2)ncn1CCc1ccccc1OC | inactive
77 | Cc1ccc(-c2c(N)nc3ncccn23)cc1 | inactive
78 | O=C(NCc1ccccn1)[C@@H]1CCCN1C(=O)[C@@H]1CCCN1C(=O)c1ccccc1 | inactive
79 | CCOC(=O)[C@]12CCCC=C1N(CCC1=CCCCC1)C(=O)[C@H](CC(=O)N1CCN(C(=O)c3ccco3)CC1)C2 | inactive
80 | CC(C)OC(=O)CC(=O)CC(O)c1cccc([N+](=O)[O-])c1 (stereo not given) | inactive
81 | FC(F)(F)c1cccc(-c2nc3ccccc3n2C(c2ccccc2)c2nc3ccccc3[nH]2)c1 (stereo not given) | inactive
82 | COc1ccc(C2OC(CCc3ccccc3)Cc3[nH]c(=S)[nH]c(=O)c32)cc1 (stereo not given) | inactive
83 | CCCCc1c(-c2ccc(Cl)cc2)ncn1CCc1ccccc1OC | inactive
84 | COc1ccc(C(C(=O)NCc2ccccc2)n2c(=O)c(-c3ccccc3)nc3ccccc32)cc1 (stereo not given) | inactive
85 | COc1ccc(NC(=O)C(c2ccncc2)n2c(=O)c(-c3cc4ccccc4[nH]3)nc3ccccc32)cc1 (stereo not given) | inactive
86 | Cc1ccc(S(=O)(=O)N[C@H](CO)C(C)C)cc1 | inactive
87 | CCOC(=O)N1CCN(C(=O)C[C@@H]2C[C@@]3(C(=O)OC)CC(C)(C)CC=C3N(Cc3ccco3)C2=O)CC1 | inactive
88 | CC(C)(C)C1CCC(=O)N2CCC[C@]2(c2ccccc2)C1 (stereo not given in full) | inactive
89 | CCOc1ccc(Br)cc1S(=O)(=O)Nc1ccc(S(=O)(=O)Nc2cc(C)on2)cc1 | 39.8 µM (active)
90 | C=C1C(=O)OC2C1CCC(C)=CCCC1(C)OC21 (stereo not given) | inactive
